Where “and” joins values, the source holds several entries; their conditions need not be identical. Equal entries are not always repeated. In all, about 5,500 compounds went through this assay and about 2,000 (36%) were called active. Inconclusive results (about 18%) are left out. The list shows a part of the results. Unmarked numbers belong to inactive results. Rule as the data show it: active = normalized growth mostly below about 0.91 (no sharp cut-off); inconclusive = no clear call, values can overlap the other calls; inactive = mostly above about 0.92.
Assay: chemical genetic growth profiling, strain panel (AID 1159580);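 also: tested at 20 µM; growth read once vehicle control cultures reached saturation at 30 °C; 1 = growth at the plate median or of vehicle wells; lower values mean less growth of the strain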
Settings: S. cerevisiae deletion strains, growth OD

COC1=CC(=O)C=C(OC)C1=O
normalized growth (locus YAL021C, strain ccr4, stronger effect = lower value): 1.03 | normalized growth (locus YAL026C, strain drs2, stronger effect = lower value): 0.978 | normalized growth (locus YAL030W, strain snc1, stronger effect = lower value): 0.991 | normalized growth (locus YBL061C, strain skt5, stronger effect = lower value): 0.998 | normalized growth (locus YBR009C, strain hhf1, stronger effect = lower value): 0.98 | normalized growth (locus YBR021W, strain FUR4, stronger effect = lower value): 1.12 | normalized growth (locus YBR023C, strain chs3, stronger effect = lower value): 0.998 | normalized growth (locus YBR171W, strain sec66, stronger effect = lower value): 1.01 | normalized growth (locus YBR229C, strain ROT2, stronger effect = lower value): 0.956 | normalized growth (locus YBR231C, strain swc5, stronger effect = lower value): 0.982 | normalized growth (locus YBR279W, strain paf1, stronger effect = lower value): 0.992 | normalized growth (locus YCL011C, strain gbp2, stronger effect = lower value): 1.01 | normalized growth (locus YCL016C, strain dcc1, stronger effect = lower value): 0.997 | normalized growth (locus YCL029C, strain bik1, stronger effect = lower value): 0.97 | normalized growth (locus YCL061C, strain MRC1, stronger effect = lower value): 1.01 | normalized growth (locus YCL069W, strain vba3, stronger effect = lower value): 1 | normalized growth (locus YCR088W, strain abp1, stronger effect = lower value): 1 | normalized growth (locus YDL005C, strain med2, stronger effect = lower value): 1.02 | normalized growth (locus YDL035C, strain GPR1, stronger effect = lower value): 1.01 | normalized growth (locus YDL040C, strain nat1, stronger effect = lower value): 0.992 | normalized growth (locus YDL074C, strain BRE1, stronger effect = lower value): 1.05 | normalized growth (locus YDL101C, strain DUN1, stronger effect = lower value): 0.975 | normalized growth (locus YDL134C, strain PPH21, stronger effect = lower value): 0.979 | normalized growth (locus YDL185W, strain tfp1, stronger effect = lower value): 0.964 | normalized growth (locus YDL192W, strain arf1, stronger effect = lower value): 0.995 | normalized growth (locus YDR001C, strain nth1, stronger effect = lower value): 1 | normalized growth (locus YDR069C, strain doa4, stronger effect = lower value): 1 | normalized growth (locus YDR101C, strain arx1, stronger effect = lower value): 0.984 | normalized growth (locus YDR137W, strain rgp1, stronger effect = lower value): 0.88 | normalized growth (locus YDR159W, strain sac3, stronger effect = lower value): 0.794 (active) | normalized growth (locus YDR162C, strain NBP2, stronger effect = lower value): 0.982 | normalized growth (locus YDR195W, strain ref2): 1.18 [resistant] (active) | normalized growth (locus YDR297W, strain sur2, stronger effect = lower value): 0.978 | normalized growth (locus YDR318W, strain mcm21, stronger effect = lower value): 0.998 | normalized growth (locus YDR334W, strain swr1, stronger effect = lower value): 1.01 | normalized growth (locus YDR335W, strain msn5, stronger effect = lower value): 1.01 | normalized growth (locus YDR388W, stronger effect = lower value): 0.983 | normalized growth (locus YDR392W, strain spt3, stronger effect = lower value): 0.879 | normalized growth (locus YDR502C, strain sam2, stronger effect = lower value): 0.988 | normalized growth (locus YEL003W, strain gim4, stronger effect = lower value): 0.992 | normalized growth (locus YEL037C, strain rad23, stronger effect = lower value): 1.01 | normalized growth (locus YEL061C, strain CIN8 (second series), stronger effect = lower value): 1 | normalized growth (locus YEL061C, strain CIN8, stronger effect = lower value): 0.988 | normalized growth (locus YER015W, strain faa2, stronger effect = lower value): 0.997 | normalized growth (locus YER016W, strain bim1, stronger effect = lower value): 0.97 | normalized growth (locus YER110C, stronger effect = lower value): 0.97 | normalized growth (locus YER111C, strain swi4, stronger effect = lower value): 1.01 | normalized growth (locus YER155C, strain BEM2 (second series), stronger effect = lower value): 1.02 | normalized growth (locus YER155C, strain BEM2, stronger effect = lower value): 1 | normalized growth (locus YER167W, strain BCK2, stronger effect = lower value): 1 | normalized growth (locus YFR010W, strain ubp6, stronger effect = lower value): 1 | normalized growth (locus YGL078C, strain dbp3, stronger effect = lower value): 0.99 | normalized growth (locus YGL086W, strain mad1, stronger effect = lower value): 0.983 | normalized growth (locus YGL167C, strain pmr1, stronger effect = lower value): 0.987 | normalized growth (locus YGL173C, strain kem1, stronger effect = lower value): 1.01 | normalized growth (locus YGL227W, strain vid30, stronger effect = lower value): 0.998 | normalized growth (locus YGL240W, strain doc1, stronger effect = lower value): 0.914 | normalized growth (locus YGL248W, strain PDE1, stronger effect = lower value): 0.996 | normalized growth (locus YGL253W, strain hxk2, stronger effect = lower value): 1.01 | normalized growth (locus YGR135W, strain pre9, stronger effect = lower value): 1 | normalized growth (locus YGR252W, strain gcn5, stronger effect = lower value): 1.16 | normalized growth (locus YHR013C, strain ard1, stronger effect = lower value): 1.04 | normalized growth (locus YHR027C, strain rpn1, stronger effect = lower value): 0.995 | normalized growth (locus YHR030C, strain SLT2, stronger effect = lower value): 0.994 and 1.02 | normalized growth (locus YHR079C, strain IRE1 (second series), stronger effect = lower value): 0.984 | normalized growth (locus YHR079C, strain IRE1, stronger effect = lower value): 1.01 | normalized growth (locus YHR094C, strain hxt1, stronger effect = lower value): 0.976 | normalized growth (locus YHR129C, strain ARP1, stronger effect = lower value): 0.997 | normalized growth (locus YHR142W, strain chs7, stronger effect = lower value): 1.01 | normalized growth (locus YHR200W, strain rpn10, stronger effect = lower value): 1.01 | normalized growth (locus YIL066C, strain RNR3, stronger effect = lower value): 0.988 | normalized growth (locus YIL073C, strain SPO22, stronger effect = lower value): 0.975 | normalized growth (locus YIL125W, strain kgd1, stronger effect = lower value): 0.995 | normalized growth (locus YIR030C, strain dcg1, stronger effect = lower value): 0.989 | normalized growth (locus YJL092W, strain hpr5, stronger effect = lower value): 1 | normalized growth (locus YJL095W, strain BCK1 (second series), stronger effect = lower value): 0.996 | normalized growth (locus YJL095W, strain BCK1, stronger effect = lower value): 0.982 and 1.03 | normalized growth (locus YJL115W, strain asf1, stronger effect = lower value): 1.01 | normalized growth (locus YJL129C, strain trk1, stronger effect = lower value): 1.01 | normalized growth (locus YJL134W, strain LCB3, stronger effect = lower value): 0.99 | normalized growth (locus YJL154C, strain vps35, stronger effect = lower value): 1.01 | normalized growth (locus YJL164C, strain tpk1, stronger effect = lower value): 0.999 | normalized growth (locus YJL166W, strain qcr8, stronger effect = lower value): 0.99 | normalized growth (locus YJL168C, strain set2, stronger effect = lower value): 0.998 | normalized growth (locus YJL187C, strain SWE1 (second series), stronger effect = lower value): 0.987 | normalized growth (locus YJR043C, strain POL32, stronger effect = lower value): 1 | normalized growth (locus YJR066W, strain TOR1, stronger effect = lower value): 0.941
